# Measured values reported in PubChem BioAssay AID1578 (Sanford-Burnham Center for Chemical Genomics, 2009).
# Among all 290,000 compounds or so, about 3,000 (1%) were called active. No stated cut-off is given here; in the data, active means inhibition mostly above about 36% (no sharp cut-off); inactive means mostly below about 34%. What follows is part of a selection rich in actives, with near analogues and random picks from the rest.
# Assay: inhibition of NOD1-driven NF-kB reporter – cell-based, luminescence, uHTS, primary screen (AID 1578);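 further: HEK-293T reporter cells stimulated with the NOD1 agonist gamma-tri-DAP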
# Conditions: NOD1-driven NF-kB luciferase reporter cells, at 4 µM, stronger effect = higher value
row,Compound,inhibition
1,Cc1nn(C)cc1/C=C/C(=O)c1ccccc1,-44.5% (inactive)
2,CCOC(=O)c1c(-c2ccc(C)o2)csc1NC(=S)NC(=O)c1ccc(F)cc1,37.3% (inactive)
3,CC(Oc1ccc([N+](=O)[O-])cc1)C(=O)NCCCN1CCOCC1 (centres undefined),-6.2% (inactive)
4,C=CCOc1ccccc1CNc1cccc(F)c1,2.1% (inactive)
5,CCOc1ccc(S(=O)(=O)N2CCCC(C(=O)N3CCN(CC)CC3)C2)cc1Cl (centres undefined),-13.6% (inactive)
6,CCOc1ccc2nc(SCC(=O)N3CCCCCC3)c(C#N)cc2c1,-18.2% (inactive)
7,CC(C)(C)c1cc(CN2CCN(CCO)CC2)cc(C(C)(C)C)c1O,45.2% (inactive)
8,COc1ccc(NC(=O)Cc2c(C)n(C(=O)c3ccc(Cl)cc3)c3ccc(OC)cc23)cc1,-13.3% (inactive)
9,Cc1cccc(-c2nnc(SCC(=O)NC3CC3)n2C)c1,-27.5% (inactive)
10,CC1CCN(c2ccc([N+](=O)[O-])cc2C(=O)O)CC1,-6.6% (inactive)
11,CCN(C(=O)COC(=O)/C=C/c1cccc([N+](=O)[O-])c1)c1ccccc1,-31.8% (inactive)
12,CC(=O)Oc1cc(OC(C)=O)c2c(=O)c(-c3ccc4c(c3)OCCCO4)c(C)oc2c1,-3% (inactive)
13,O=[N+]([O-])c1ccc(N=Nc2ncc[nH]2)cc1,74.2% (active)
14,CC1CCCN(c2nc3ccccc3nc2C(C#N)S(=O)(=O)c2cccs2)C1 (centres undefined),13.4% (inactive)
15,Cc1cccc(CSc2ncnc3nc[nH]c23)c1,-13.3% (inactive)
16,Cc1nnc2sc(SCC(=O)Nc3nccs3)nn2c1=O,-2.3% (inactive)
17,O=C1NC(=S)N/C1=C/c1cccnc1,16.2% (inactive)
18,CCC(=O)Nc1nc2ccccc2n1CCN(C)C,-15.3% (inactive)
19,COc1ccc(S(=O)(=O)N2CCCOC2CNC(=O)C(=O)NCCc2ccco2)cc1OC (centres undefined),-2.3% (inactive)
20,COc1ccc(CCN2CC(C(=O)NC3CCCCC3)CC2=O)cc1OC (centres undefined),-2% (inactive)

row,Compound,inhibition
1,CCCCCCNc1c([N+](=O)[O-])c(=O)sc2ccccc12,71% (active)
2,Cc1ccnc(N2CCN(C(=O)CSc3nc4ccccc4nc3N3CCC(C)CC3)CC2)c1,3.8% (inactive)
3,O=C1C(=C2SCCCS2)CC/C1=C\c1ccc(F)cc1,76.9% (active)
4,COc1cc(OC)cc(OCC(O)Cn2cnc(-c3ccccc3)c2)c1 (centres undefined),-19.2% (inactive)
5,Cc1ccc(S(=O)(=O)c2nnn3c2nc(N2CCCCC2)c2ccccc23)cc1,-42.5% (inactive)
6,CCOc1cccc(-c2nnc3sc(-c4ccc(C)cc4)nn23)c1,-0.8% (inactive)
7,COc1ccc(OC)c(NC(=O)c2nnn(Cc3ccccc3C)c2N)c1,-33.8% (inactive)
8,COc1ccc(C(=O)CSc2n[nH]c(N)n2)cc1,-10% (inactive)
9,CCOC(=O)/C=C/C(=O)Nc1ccc(Oc2ccccc2)cc1,6.8% (inactive)
10,Cc1ccc(S(=O)(=O)C(C#N)c2nc3ccccc3nc2N2CCCCC2)cc1 (centres undefined),-4.7% (inactive)
11,Cc1nc2cc(NC(=O)c3ccc(Br)s3)ccc2s1,-42.5% (inactive)
12,CCCCNC(=S)N/N=C1\C(=O)c2cccc3cccc1c23,-56.3% (inactive)
13,CC(=O)c1cnc(Oc2cc(Cl)ccc2Cl)nc1C,-14.2% (inactive)
14,Cc1ccc(NC(=O)CN2C(=O)S/C(=C\c3ccc(C(=O)O)cc3)C2=O)cc1,-12.7% (inactive)
15,CCOC(=O)C(=Cc1ccc(Br)cc1)C(=O)OCC,36.2% (active)
16,CC(C)C(NC(=O)c1ccc(F)cc1)C(=O)NCC1CCCO1 (centres undefined),-6.2% (inactive)
17,O=C(Nc1ccc(O)cc1)/C(=C\C=C\c1ccccc1)NC(=O)c1ccccc1,-13.3% (inactive)
18,O=C(c1ccccc1)N1CCN2C(=O)c3ccccc3C12c1ccc(Cl)cc1 (centres undefined),-44.9% (inactive)
19,COc1cc(NC(=O)/C=C/c2ccccc2[N+](=O)[O-])cc(OC)c1,-36.1% (inactive)
20,COc1cc2c3c(c1)C1(C(=O)N3C(C)(C)C=C2C)C(C#N)=C(N)Oc2cc(C)oc(=O)c21 (centres undefined),-10.4% (inactive)

row,Compound,inhibition
1,Cc1ccccc1N1CCN(C(=O)c2ccccc2NC(=O)C2CC=CCC2C(=O)O)CC1 (centres undefined),-15.8% (inactive)
2,O=S(=O)(Nc1cc(Sc2ncn[nH]2)c(O)c2ccccc12)c1ccccc1,-1.5% (inactive)
3,O=[N+]([O-])c1ccc(-c2ccc(/C=N/Nc3nc(N4CCCCC4)nc(N4CCCCC4)n3)o2)cc1,7.6% (inactive)
4,O=C(O)c1ccc(NS(=O)(=O)c2cccc(S(=O)(=O)c3ccc(Cl)c(Cl)c3)c2)cc1,-30.6% (inactive)
5,CCSC1=C(C#N)C(=O)n2c1cc1c2CCCC1,67% (active)
6,COc1ccccc1N1CCN(CC(O)c2ccc3cc[nH]c3c2)CC1 (centres undefined),-10.9% (inactive)
7,Cc1cc(C)c(S(=O)(=O)c2ccccc2)c(OC(=O)c2c(F)cccc2F)n1,-38.9% (inactive)
8,O=C(CN1CC[n+]2c(-c3ccccc3)csc21)c1ccc(Br)cc1,-9.1% (inactive)
9,COc1cccc(C(=O)N2CCN(C(=O)C3CC3)CC2)c1,-26.7% (inactive)
10,O=C(O)c1[nH]c2ccccc2c1C(c1c(F)cccc1Cl)c1c(C(=O)O)[nH]c2ccccc12,-43.4% (inactive)
11,Cc1cccc(N2CCN(C(=O)CCCn3c(=S)[nH]c4cc5c(cc4c3=O)OCO5)CC2)c1C,2.8% (inactive)
12,Cc1ccc(-n2nc(-c3ccccc3)cc2Nc2ccccc2N)cc1,-9.6% (inactive)
13,Cc1cc(C)c2c(N)c(C(=O)c3ccc(Cl)cc3Cl)sc2n1,81.7% (active)
14,O=c1[nH]c(C2CCN(S(=O)(=O)Cc3ccccc3)CC2)nc2c1nnn2Cc1cccc(Cl)c1,-7.8% (inactive)
15,C=CCc1cccc(/C=N/NC(=O)C(C)Nc2cccc(C)c2)c1O (centres undefined),53.5% (active)
16,COc1ccc(OCc2nc(N)nc(Nc3cccc(C)c3C)n2)cc1,-7% (inactive)
17,c1ccc2c(CSc3ncnc4nc[nH]c34)cccc2c1,71.3% (active)
18,COC(=O)CNC(c1ccccc1)c1cc(Br)ccc1NC(=O)CCN1CCOCC1 (centres undefined),35.8% (inactive)
19,O=C(O)c1ccc(NC(=O)c2cccc(N3C(=O)C4C5CCC(C5)C4C3=O)c2)cc1 (centres undefined),-29.6% (inactive)
